A short description of assay [1]: qHTS assay to identify small molecule agonists of the RXR signaling pathway - cell viability counter screen (AID 1159529). Further: nearly all actives have a fitted effect of over 50% in size. Further: potency means the concentration at half of the fitted maximal effect. The method in brief: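 HEK 293T RXRa-bla cells, 2% CS-FBS; 5 h settle; cpd 16 h 37 C, 5% CO2; CellTiter-Glo 30 min RT, luminescence. Tetraoctyl ammonium bromide as positive control.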
On the technique in general: Quantitative high-throughput screening tests each substance at several concentrations.

Assay [2] is described as follows: qHTS assay to identify small molecule antagonists of the retinoid acid receptor (RAR) signaling pathway - cell viability counter screen (AID 1159551). Further: nearly all actives have a fitted effect of over 35% in size. In short, it runs like this: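 Viability of C3RL4 cells is quantified from ATP by luminescence after 6 h treatment at 37 C with compounds and 1 uM retinol.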
Assay [3] can be described thus: qHTS assay to identify small molecule agonists of the retinoic acid receptor (RAR) signaling pathway (AID 1159553). In short, it runs like this: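 Compounds dissolved in DMSO were pinned onto C3RL4 cells seeded the previous day, and plates were held 6 hr at 37 C. RARE-driven luciferase output was then read by luminescence.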
The nature of assay [4]: qHTS assay to identify small molecule antagonists of the estrogen related receptor (ERR) signaling pathway from Tox21 library - cell viability counter screen (AID 1224834). Further: nearly all actives have a fitted effect of over 30% in size. Further: potency means the concentration at half of the fitted maximal effect. In short, it runs like this: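 In this quantitative HTS format, ERR cells receive compounds in DMSO and are incubated for 17.5 h at 37 C. Live-cell protease activity is then detected with CellTiter-Fluor.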

A short description of assay [5]: qHTS assay to identify small molecule agonists of the constitutive androstane receptor (CAR) signaling pathway - cell viability counter screen (AID 1224836). Further: nearly all actives have a fitted effect of over 45% in size. Further: potency means the concentration at half of the fitted maximal effect. The method in brief: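 HepG2-CYP2B6-hCAR, 2500 cells/well, 4 h pre-incubation; cpd 15 conc + PK11195 0.75 uM final; 23 h, 37 C/5% CO2; CellTiter-Fluor, fluorescence.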
A short description of assay [6]: qHTS assay to identify small molecule antagonists of the constitutive androstane receptor (CAR) signaling pathway - cell viability counter screen (AID 1224837). Further: nearly all actives have a fitted effect of over 45% in size. Further: potency means the concentration at half of the fitted maximal effect. The method in brief:
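In quantitative HTS format, compounds at 15 concentrations were applied to HepG2 cells double-transfected with hCAR and CYP2B6-2.2kb under 50 nM CITCO stimulation; live-cell protease activity was read after 23 hr via CellTiter-Fluor.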

A short description of assay [7]: qHTS assay to identify small molecule antagonists of the estrogen related receptor signaling pathway with the pleiotropic PPARgamma coactivator (PGC) from Tox21 10K library - cell viability counter screen (AID 1224840; active means well fitted cell-killing curve with a large enough effect in the repeat runs, not every such curve was filed as active; further: nearly all actives have a fitted effect of over 40% in size; further: potency means the concentration at half of the fitted maximal effect). In short, it runs like this: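 Viability counter screen, PGC/ERR cells: 17.5 h compound exposure at 37 C, CellTiter-Fluor fluorescence endpoint.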

Assay [8] can be described thus: qHTS assay to identify small molecule antagonists of the estrogen related receptor signaling pathway with the pleiotropic PPARgamma coactivator (PGC) from Tox21 10K library (AID 1224841; call rule not given here; further: series mostly up to about 92 µM; actives are mostly falling curves and most rising ones were filed inactive; nearly all actives have a fitted effect of over 50% in size). In short, it runs like this:
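In the PGC/ERR line, DMSO solutions of test chemicals are pin-delivered to 2,000 cells/well six hours after dispensing. Following eighteen hours' incubation, One-Glo reagent is added and luminescence recorded.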

Assay [9] in a line: qHTS assay to identify small molecule agonists of the estrogen related receptor signaling pathway with the pleiotropic PPARgamma coactivator (PGC) from Tox21 10K library (AID 1224842). Further: nearly all actives have a fitted effect of over 15% in size. In short, it runs like this:
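PGC/ERR reporter cell line, 2,000 cells per well, incubated 6 h at 37 C before 23 nL compound in DMSO was added. After 18 h at 37 C, One-Glo luminescence read following 30 min at room temperature.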

The target in assay [10] is Luciferin 4-monooxygenase (Photinus pyralis) (UniProt P08659). As to the kind of experiment: qHTS assay to identify small molecule inhibitors of firefly luciferase (AID 1224835). Further: nearly all actives have a fitted effect of over 25% in size. Further: potency means the concentration at half of the fitted maximal effect. In short, it runs like this: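 Biochemical qHTS: compounds run as interplate titrations against purified firefly enzyme, with D-luciferin and ATP each at its KM concentration. Light output recorded by CCD imaging.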

Assay [11] deals with Nuclear receptor subfamily 1 group I member 3 (Homo sapiens) (UniProt Q14994). As to the kind of experiment: qHTS assay to identify small molecule antagonists of the constitutive androstane receptor (CAR) signaling pathway (AID 1224838). Further: nearly all actives have a fitted effect of over 40% in size. In short, it runs like this: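 CITCO-stimulated (50 nM final) HepG2 cells stably transfected with hCAR and CYP2B6-2.2kb luciferase were exposed to compounds at 15 concentrations for 24 h at 37 C/5% CO2. A luciferase reagent was added and luminescence recorded after 30 min.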

Assay [12] shares this target. As to the kind of experiment: qHTS assay to identify small molecule agonists of the constitutive androstane receptor (CAR) signaling pathway (AID 1224839). Further: nearly all actives have a fitted effect of over 15% in size. Further: potency means the concentration at half of the fitted maximal effect. In short, it runs like this: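 HepG2-CYP2B6-hCAR cells, 2500/well, 4 h pre-incubation; compounds 15 conc.; PK11195 0.75 uM final; 24 h, 37 C/5% CO2; ONE-Glo luciferase read.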
The target of assay [13] is Thyrotropin receptor (Homo sapiens) (UniProt P16473). In words: qHTS assay to identify small molecule agonists of the thyroid stimulating hormone receptor (TSHR) signaling pathway (AID 1224843; calls by dose curve; further: nearly all actives have a fitted effect of over 45% in size). The method in brief:
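Agonist-mode screen: TSHR HEK293 cells received test chemicals for half an hour at room temperature, then HTRF cAMP detection reagents for one hour prior to fluorescence measurement. Each chemical ran as a 15-concentration series, triplicated.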

Assay [14] in a line: qHTS assay to identify small molecule antagonists of the estrogen related receptor (ERR) signaling pathway - cell viability counter screen (AID 1224818). Further: series mostly up to about 46 µM. In short, it runs like this:
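Cytotoxicity check run alongside the ERR antagonist screen: cells exposed to test compounds 17.5 h at 37 C, viability taken as CellTiter-Fluor fluorescence intensity.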

Assay [15] can be described thus: qHTS assay to identify small molecule antagonists of the estrogen related receptor signaling pathway with the pleiotropic PPARgamma coactivator (PGC) cell viability counter screen (AID 1224822; further: series mostly up to about 46 µM). In short, it runs like this: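 Viable cell signal (CellTiter-Fluor, 30 min, 37 C/5% CO2) was measured in PGC/ERR cells after a 17.5 h compound incubation.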
Assay [16] can be described thus: qHTS assay to identify small molecule antagonists of the estrogen related receptor (ERR) signaling pathway (AID 1224819; further: potency means the concentration at half of the fitted maximal effect; nearly all actives have a fitted effect of over 50% in size). The method in brief: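 ERR reporter cells were plated at 2,000 cells/well and left 6 h at 37 C/5% CO2 before pin-tool transfer of compounds in DMSO. After 18 h at 37 C, One-Glo was added and luminescence was read 30 min later at room temperature.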

Assay [17] can be described thus: qHTS assay to identify small molecule agonists of the estrogen related receptor (ERR) signaling pathway (AID 1224820). In short, it runs like this:
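An ERR cell line provided by NTP was seeded at 2,000 cells per well and allowed to settle for 6 h before compounds in DMSO were added. After 18 h at 37 C, luciferase activity was measured by One-Glo luminescence.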

The subject of assay [18] is estrogen-related receptor alpha (ERRalpha) with PGC-1alpha coactivator, human. In words: qHTS assay to identify small molecule antagonists of the estrogen related receptor signaling pathway with the pleiotropic PPARgamma coactivator (PGC) (AID 1224821; calls by dose curve; further: potency means the concentration at half of the fitted maximal effect; nearly all actives have a fitted effect of over 50% in size). The method in brief:
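A PGC/ERR cell line supplied by NTP is seeded, allowed 6 h at 37 C, and treated with test compounds in DMSO for 18 h. Signal is then measured as luciferase luminescence using One-Glo.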

Assay [19] is described as follows: qHTS assay to identify small molecule agonists of the estrogen related receptor signaling pathway with the pleiotropic PPARgamma coactivator (PGC) (AID 1224823). The method in brief: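 Compounds dissolved in DMSO are added by pin tool to PGC/ERR cells that have settled for 6 h, and incubation continues 18 h at 37 C. Reporter output is measured as One-Glo luminescence.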

Potency and outcome data for eleven compounds are collected here from PubChem BioAssay (Tox21).

Results filed as inconclusive are left out. Values without a mark were called inactive. Calls of active or inactive are those of the source. Unless noted, the call rests on the fitted dose curve; in most records, active means well fitted curve in the direction sought with a large enough effect in the repeat runs; inconclusive means weak or mixed curves; inactive means no such curve, though single readings can be large; an effect the other way counts as inactive or inconclusive.

Thyrotropin receptor (Homo sapiens), sequence (P16473 whole entry, looked up): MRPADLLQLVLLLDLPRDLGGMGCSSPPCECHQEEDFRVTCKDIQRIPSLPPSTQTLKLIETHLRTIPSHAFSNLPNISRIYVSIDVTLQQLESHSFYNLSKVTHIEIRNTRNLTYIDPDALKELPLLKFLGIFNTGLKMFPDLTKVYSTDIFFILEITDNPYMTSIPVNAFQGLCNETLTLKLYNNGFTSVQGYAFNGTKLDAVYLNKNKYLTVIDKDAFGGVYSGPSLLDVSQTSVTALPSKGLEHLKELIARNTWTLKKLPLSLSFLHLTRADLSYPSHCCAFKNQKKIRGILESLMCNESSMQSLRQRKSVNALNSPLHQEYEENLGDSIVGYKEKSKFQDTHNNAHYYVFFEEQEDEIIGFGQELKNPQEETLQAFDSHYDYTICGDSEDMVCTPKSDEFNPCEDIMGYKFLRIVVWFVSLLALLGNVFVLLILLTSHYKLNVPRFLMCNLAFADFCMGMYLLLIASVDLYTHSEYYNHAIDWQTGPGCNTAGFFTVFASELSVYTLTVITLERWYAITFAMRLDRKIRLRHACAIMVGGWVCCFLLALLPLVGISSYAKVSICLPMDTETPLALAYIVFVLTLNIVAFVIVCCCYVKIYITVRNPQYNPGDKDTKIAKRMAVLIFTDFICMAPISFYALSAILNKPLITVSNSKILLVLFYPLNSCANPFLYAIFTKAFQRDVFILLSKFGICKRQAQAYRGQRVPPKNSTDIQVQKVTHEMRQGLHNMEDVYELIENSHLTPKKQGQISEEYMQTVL
Nuclear receptor subfamily 1 group I member 3 (Homo sapiens), sequence (Q14994 whole entry, looked up): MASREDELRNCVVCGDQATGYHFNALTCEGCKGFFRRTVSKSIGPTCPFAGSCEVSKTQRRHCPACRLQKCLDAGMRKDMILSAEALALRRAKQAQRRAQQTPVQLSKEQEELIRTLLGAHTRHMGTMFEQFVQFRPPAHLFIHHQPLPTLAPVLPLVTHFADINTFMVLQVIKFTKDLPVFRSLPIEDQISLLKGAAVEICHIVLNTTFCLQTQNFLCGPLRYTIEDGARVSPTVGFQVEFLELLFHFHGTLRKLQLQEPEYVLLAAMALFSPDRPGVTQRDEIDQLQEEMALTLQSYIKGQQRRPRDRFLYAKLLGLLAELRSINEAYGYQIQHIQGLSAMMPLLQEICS
Luciferin 4-monooxygenase (Photinus pyralis), sequence (P08659 whole entry, looked up): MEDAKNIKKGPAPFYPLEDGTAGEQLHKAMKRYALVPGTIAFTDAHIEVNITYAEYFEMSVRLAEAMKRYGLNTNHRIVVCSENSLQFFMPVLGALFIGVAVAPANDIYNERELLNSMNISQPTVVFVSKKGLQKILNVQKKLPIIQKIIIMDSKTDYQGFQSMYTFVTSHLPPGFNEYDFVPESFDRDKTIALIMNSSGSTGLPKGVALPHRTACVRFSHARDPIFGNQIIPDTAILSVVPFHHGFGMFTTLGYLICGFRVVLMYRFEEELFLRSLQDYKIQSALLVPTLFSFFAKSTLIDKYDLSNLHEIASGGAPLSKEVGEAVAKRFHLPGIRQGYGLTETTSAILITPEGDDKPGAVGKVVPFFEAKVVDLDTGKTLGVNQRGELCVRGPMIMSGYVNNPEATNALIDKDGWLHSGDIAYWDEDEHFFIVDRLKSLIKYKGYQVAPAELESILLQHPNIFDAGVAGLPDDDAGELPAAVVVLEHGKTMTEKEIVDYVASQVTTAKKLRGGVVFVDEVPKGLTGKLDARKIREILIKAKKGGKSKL

For `CC(=O)[O][Al][O]C(C)=O`, the Potency entry in assay [1], in [2], in [3], in assay [4], in assay [5] and in assay [6] was “inactive” each time. The Potency entry in assay [7], in assay [8] and in [9] was “inactive” in each case.
`CCCCC1=NC2(CCCC2)C(=O)N1Cc1ccc(-c2ccccc2-c2nn[nH]n2)cc1`: the Potency entry in assay [1], in [2], in assay [3], in assay [10], in assay [5] and in [6] was “inactive” each time. The Potency result in assay [11], in assay [12] and in [7] was “inactive” in each case.
As for `Brc1c2ccccc2cc2ccccc12`, in assay [1], the Potency is 35 µM (active). For the same compound, the Potency result in [2], in assay [3], in assay [4], in [5], in assay [6] and in [11] was “inactive” in each case. The Potency entry in assay [7] and in assay [13] was “inactive” throughout.
As to `CC(C)(COC(=O)c1ccccc1)COC(=O)c1ccccc1`, the Potency entry in assay [1], in assay [2], in assay [4], in assay [10], in assay [5] and in assay [6] was “inactive” in each case. For the same compound, the Potency result in [11], in assay [12] and in [7] was “inactive” each time.
As for `CN1Cc2cc(C(=O)N3CCC(C4CCNCC4)CC3)ccc2NC(CC(=O)O)C1=O` (stereo unspecified), the Potency result in assay [1], in assay [2], in assay [4], in assay [10], in assay [5] and in assay [6] was “inactive” in each case. Besides, the Potency entry in assay [11], in assay [12], in assay [7], in assay [8], in assay [9] and in assay [13] was “inactive” throughout.
Turning to `c1ccc(C(O[C@H]2CCCN(CCc3ccc4c(c3)OCO4)C2)c2ccccc2)cc1`, the Potency result in assay [1], in assay [2], in [4], in [10], in assay [5] and in assay [6] was “inactive” in each case. Further, the Potency entry in [7] and in assay [13] was “inactive” in each case.
For the compound `CCN(CC)CCNc1ccc(CNC=O)c2sc3ccc(OC)cc3c(=O)c12`, the Potency in [1] was 3.09 µM (active); in [4], 7.7 µM (active); in [5], 8.63 µM (active); in assay [6], 8.63 µM (active); in assay [7], 6.11 µM (active). Further, the Potency result in assay [2] and in assay [10] was “inactive” each time.
As for `O=[N+]([O-])c1ccc(NCCO)c(OCCO)c1`, the Potency result in [1], in [2], in assay [10], in assay [8], in assay [9] and in [13] was “inactive” each time. Besides, the Potency in assay [4] was 30.7 µM (active); in [5] it was 43.3 µM (active); in assay [6] it was 48.6 µM (active); in [7] it was 48.6 µM (active).
In the case of `C#CCN(C)CCCOc1ccc(Cl)cc1Cl`, the Potency entry in [1], in [2], in assay [4], in assay [5], in [6] and in [11] was “inactive” in each case. In assay [7], the Potency result was “inactive”. The compound was called inactive in assay [14] and in [15]. Also, the Potency in assay [10] is 15.5 µM (active); in assay [12], 26.6 µM (active).
As to `CCOC(=O)COC(=O)c1cc(Oc2ccc(C(F)(F)F)cc2Cl)ccc1[N+](=O)[O-]`, the Potency entry in [1], in assay [2], in assay [3], in assay [10], in assay [5] and in [6] was “inactive” throughout. Besides, the Potency result in assay [11] and in [7] was “inactive” each time.
With `CC(C)C[C@H]1C(=O)N2CCC[C@H]2[C@]2(O)O[C@](NC(=O)[C@@H]3C=C4c5cccc6[nH]c(Br)c(c56)C[C@H]4N(C)C3)(C(C)C)C(=O)N12`, the Potency in assay [16] was 16.8 µM (active); in assay [18], 16.2 µM (active). Besides, the outcome in [17] and in [19] was inactive.
